Screen size: about 330,000 compounds; about 10,000 (3%) were called active. The sample holds actives, similar compounds and a random draw of the others, so the mix is not that of the screen.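 Rule for the calls: active = inhibition of at least 50% at 8 µM in the primary screen; inactive = the rest.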
What follows are compounds tested against Protein Mdm4 (Homo sapiens) + E3 ubiquitin-protein ligase Mdm2 (Homo sapiens) (UniProt O15151+Q00987) (assay: disruptors of Mdm2/MdmX RING complex – cell-based, luminescence, split luciferase, SaOS-2, uHTS, primary screen (AID 485346)). Details: SaOS-2 split-luciferase Mdm2/MdmX complementation, at 8 µM, stronger effect = higher value.
Chain of Protein Mdm4 (Homo sapiens) + E3 ubiquitin-protein ligase Mdm2 (Homo sapiens) (O15151 whole entry, looked up): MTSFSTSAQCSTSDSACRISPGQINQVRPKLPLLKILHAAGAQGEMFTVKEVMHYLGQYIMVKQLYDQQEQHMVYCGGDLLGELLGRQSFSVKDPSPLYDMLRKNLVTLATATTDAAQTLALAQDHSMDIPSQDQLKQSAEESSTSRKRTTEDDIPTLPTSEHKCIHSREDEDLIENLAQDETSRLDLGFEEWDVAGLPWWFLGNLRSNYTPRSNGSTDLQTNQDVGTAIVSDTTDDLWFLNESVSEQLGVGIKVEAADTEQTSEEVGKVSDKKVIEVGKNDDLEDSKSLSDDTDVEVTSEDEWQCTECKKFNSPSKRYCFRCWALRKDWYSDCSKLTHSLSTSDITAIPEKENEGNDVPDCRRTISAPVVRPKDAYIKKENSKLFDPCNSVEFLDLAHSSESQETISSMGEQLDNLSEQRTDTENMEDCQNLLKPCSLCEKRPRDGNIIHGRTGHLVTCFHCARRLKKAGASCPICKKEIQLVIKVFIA
Chain of Protein Mdm4 (Homo sapiens) + E3 ubiquitin-protein ligase Mdm2 (Homo sapiens) (Q00987 whole entry, looked up): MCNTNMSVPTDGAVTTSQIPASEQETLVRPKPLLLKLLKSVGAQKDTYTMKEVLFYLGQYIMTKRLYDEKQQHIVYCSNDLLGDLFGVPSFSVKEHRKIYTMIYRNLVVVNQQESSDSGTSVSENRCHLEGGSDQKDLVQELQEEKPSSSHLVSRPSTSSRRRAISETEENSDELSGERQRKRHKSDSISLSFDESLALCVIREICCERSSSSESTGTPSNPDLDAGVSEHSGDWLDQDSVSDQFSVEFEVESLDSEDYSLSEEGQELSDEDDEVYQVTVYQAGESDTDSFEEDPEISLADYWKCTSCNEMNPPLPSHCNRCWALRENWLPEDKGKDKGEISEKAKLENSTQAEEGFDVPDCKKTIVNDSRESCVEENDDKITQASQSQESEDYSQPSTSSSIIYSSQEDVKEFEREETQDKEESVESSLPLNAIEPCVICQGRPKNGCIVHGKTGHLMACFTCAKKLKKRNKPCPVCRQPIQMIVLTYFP

inhibition, active:
C=CCN(CC=C)S(=O)(=O)c1ccc(C(=O)Nc2sc3c(c2C(N)=O)CCCCC3)cc1 92.8%
Cc1nnc(NC(=O)Nc2ccc(Cl)c(Cl)c2)s1 95.2%
Cc1cccc(NC(=S)NCc2ccc3[nH]c4c(c3c2)CCCC4)c1 63.6%
N=c1c2c(-c3ccccc3)c(-c3ccccc3)n(Cc3ccccc3)c2ncn1CCCO 57.2%
CCCCCCCCCCOC(=O)Cn1c(COc2ccc(C)cc2)[n+](C)c2ccccc21 91.9%
Nc1nc(CC(=O)CSc2ccc(Cl)cc2)nc(Nc2ccc(F)cc2)n1 81%
CCOC(=O)Nc1ccc2c(c1)N(C(=O)CCCl)c1ccccc1[S@]2=O 84.3%
O=C(NCc1ccccc1)C1=C[C@@H](C2CCCCC2)C[C@@H](OCc2ccc(CO)cc2)O1 55.5%
Cc1ccc(C(=O)NNC(=O)c2cc3cc4ccccc4nc3s2)cc1 55.3%
C=CCn1c(SCc2c(C)noc2C)nc2sc3c(c2c1=O)CCC(C)C3 (stereo not drawn) 52.5%

inhibition, inactive:
CCOC(=O)Nc1ccc2c(c1)N(C(=O)CCN1CCN(CCO)CC1)c1ccccc1CC2 -8.36%
COc1ccc(S(=O)(=O)N2CCCC(C(=O)Nc3ccc(NC(=O)c4ccccn4)cc3)C2)cc1 (stereo not drawn) -15.5%
CCCC(=O)NC(C)C(c1cccs1)N1CCN(c2ccccc2)CC1 (stereo not drawn) 18.2%
O=S(=O)(NCCS(=O)(=O)N1CCN(c2ccccc2)CC1)c1ccc(F)cc1 23.9%
CCN(CC(=O)NCc1ccc(Cl)cc1)C(=O)c1c(C)noc1C 3.48%
O=C(CSc1ncn[nH]1)N/N=C/c1ccc(F)cc1 1.12%
CC1CCN(CCCNC(=O)CN2C(=O)CSc3ccc(S(=O)(=O)N4CCCCC4)cc32)CC1 13%
CN(C)/C(CN1CCCCC1)=C1\N=C(c2ccccc2)OC1=O 0.454%
Cc1nn2c(NCCN(C)C)c3c(nc2c1-c1ccccc1)CCC3 1.13%
O=C(CCNC(=O)c1ccccc1)NN=Cc1ccc(Br)o1 5.26%
C=CCC[C@@H](Cc1ccc(F)cc1)C(=O)OC[C@@H](C)NC(=O)[C@H](CC=C)CC(=O)N(CCO)Cc1ccccc1 24%
Clc1ccc(C2[C@H]3CN(CC4CCCCC4)[C@H](c4ccccc4)C34CC2(c2cccnc2)C4)cn1 (stereo partly drawn) -0.579%
COc1ccc(NC(=O)N(C)C[C@H]2Oc3ccc(NC(=O)C4CC4)cc3C(=O)N([C@H](C)CO)C[C@@H]2C)cc1 -5.08%
N#Cc1ncc(C(F)(F)F)cc1Oc1cccnc1 -4.54%
O=C(Nc1nnc(-c2ccco2)o1)c1ccc(S(=O)(=O)N2CCOCC2)cc1 -9.19%
Cc1cccn2c(=O)c3cc(C(=O)NCC4CCCO4)c(=N)n(Cc4ccc(F)cc4)c3nc12 (stereo not drawn) 19.6%
CCCN(CCC)C(=S)Nc1cc(C(=O)OC)ccc1C(=O)OC 9.38%
Nc1nonc1-n1nnc(C(=O)N/N=C\c2ccncc2)c1CN1CCCCC1 3.58%
CCCCCCCNC(=O)C1(CC2CC(c3cccc(Br)c3)=NO2)CCN(C(=O)c2cc(OCC)c(OCC)c(OCC)c2)CC1 (stereo not drawn) 18.1%
CCc1ccc(C(CNc2nc(C(F)(F)F)nc3ccccc23)N(C)C)cc1 (stereo not drawn) 20.9%
CC(=O)Nc1ccc(/C=C/C(=O)c2ccccc2)cc1 -7.03%
COC(C[C@@H](O)C[C@H](O)[C@H](C)OCc1ccccc1)OC -23%
Cc1ccc(-n2c(SCC(=O)NCCC3=CCCCC3)nc3n[nH]c(C)c3c2=N)cc1Cl 28.5%
Cc1ccc(OCc2nnc(NC(=O)OCC(C)C)s2)cc1 -16.4%
CCOC(=O)C(C)n1nc(-c2ccccc2)c2ccccc2c1=O (stereo not drawn) 7.24%
Cc1csc(NC(=O)c2ccc(C)s2)n1 -81.3%
Cc1cccc(Nc2nc(NCCO)nc(N3CCCC3)n2)c1 -22.4%
COc1ccc(S(=O)(=O)N2CCCCCC2)cc1NC(=O)Cc1ccc(OC)c(OC)c1 7.01%
CCSc1nsc(NC(=O)Nc2ccccc2OC)n1 -33.9%
CCOc1ccc2c(=O)c(-c3ccc4c(c3)OCCCO4)c(C)oc2c1 19.6%
CCOc1cccc(C(=O)Nc2nnc(-c3cccs3)s2)c1 -36.4%
O=C(CSc1ccc(-c2ccc(Br)cc2)nn1)NCC1CCCO1 (stereo not drawn) -18.5%
O=c1[nH]c(/C=C\c2cccc(C(F)(F)F)c2)nc(O)c1[N+](=O)[O-] -7.22%
O=C(O)CCn1c(O)c(C=C2N=c3ccccc3=N2)sc1=S -11%
CCCCC(=O)N1CC2(C)CN(C(=O)CCCC)CC(C)(C1)C2=O -4.56%
Cc1ccc(-c2nc(C)sc2CC(=O)OCC(=O)Nc2c(F)cccc2F)cc1 7.55%
Cc1ccccc1-n1nnc2c(=O)oc3ccccc3c21 8.39%
CSCCC1NC(=O)N(CC(=O)Nc2cccc(S(=O)(=O)N3CCCCCC3)c2)C1=O (stereo not drawn) 2.6%
CCOc1ccc2[nH]c(=O)c(CN(CCCO)S(=O)(=O)c3ccc(F)cc3)cc2c1 -3.41%
COc1cc(C2CC(=O)Oc3cc(OC)c(OC)c(OC)c32)cc(OC)c1OC (stereo not drawn) -1.07%
Cc1ccc(S(=O)(=O)N2CCCCC2)cc1C(=O)N1CCN(CCO)CC1 18.6%
CCOc1cc(N2CCOCC2)c(OCC)cc1NC(=O)c1cc(C)nc2ccccc12 -16.5%
CC(Sc1nnc(CNC(=O)c2ccccc2F)n1C)C(=O)Nc1nccs1 (stereo not drawn) -5.88%
